Peg3 promoter: inhibitors of Peg3 promoter | HeLa PEG-Prom luciferase reporter, luminescence, overnight | 360,000 tested, 1.7% active | inhibition, % at 20 µM;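 active means inhibition of at least 50% at 20 µM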
ABHD5-PLIN5 inh: ABHD5-PLIN5 protein interaction inhibition. Split G. princeps luciferase complementation, luminescence, 4 h. inhibition, % at 4 µM. 360,000 tested, 0.78% active. Q00G26+Q8WTS1;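 active means inhibition above the mean inhibition across every tested compound plus 3 SD, cut at about 22% in these data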;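 further: 0% = DMSO only wells and the 100% control is not disclosed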
TRPM1 prom inh: MITF TRPM1 promoter inhibition in SK-MEL-5 cells; SK-MEL-5 TRPM1 promoter luciferase, 24 h; inhibition, % at 12.5 µM; 330,000 tested, 0.83% active;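 active means mean inhibition across replicates of 60% or more, whatever share of single replicates reaches that level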
HIF-2a block: HIF-2a inhibition; inhibition, % at 18.8 µM; 786-0 RCC cells HIF-2a reporter, luciferase luminescence, overnight; AID 624352; 360,000 tested, 0.72% active;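 active means inhibition of the luminescence signal of 40% or more relative to plate controls, in a single-dose primary screen at 18.75 µM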
CF NFkB inh: inhibitors of cystic fibrosis induced NF-kB | 360,000 tested, 0.86% active | KKLEB NF-kB-GFP reporter, PAF-induced, GFP fluorescence overnight | inhibition, % at 5 µM;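 active means at least 50% inhibition at 5 µM, scaled per plate between neutral and stimulator controls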;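 further: PAF is a Pseudomonas aeruginosa culture filtrate used as stimulus; plate controls were PAF-stimulated DMSO wells for no effect and unstimulated DMSO wells for full effect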
KKLEB cytotox: reduces viability of KKLEB cystic fibrosis airway cells. KKLEB CF airway cells viability, ATPlite luminescence, overnight; stronger effect = lower value; cells stimulated with P. aeruginosa culture filtrate. activity change (cytotoxicity), % at 5 µM. 360,000 tested, 0.36% active. AID 602141;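 active means corrected activity change at or below -50% at 5 µM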
CF NFkB inh conf: CF NF-kB inhibition confirmation, single concentration; shares compounds with CF NFkB inh; AID 602472; KKLEB CF airway cells, PAF-induced NF-kB-GFP fluorescence, overnight; 1,300 tested, 64% active; inhibition, % at 5 µM; in the data active means inhibition above about 40%;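 further: stimulus PAF is a Pseudomonas aeruginosa filtrate and not platelet activating factor; plate controls were DMSO wells with stimulus for no effect and unstimulated DMSO wells for full effect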
ABHD5 PLIN5 conf: ABHD5-PLIN5 interaction inhibition, confirmed; biochemical ABHD5-PLIN5 interaction, luminescence; AID 651612; 2,200 tested, 67% active; shares compounds with ABHD5-PLIN5 inh; inhibition, % at 4 µM; in the data active means inhibition above about 23%;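 further: 0% = DMSO vehicle wells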
HNF4 split-luc: active in HNF4 split-luciferase counter-screen for ABHD5-PLIN5 inhibitors | shares compounds with ABHD5-PLIN5 inh | HNF4 dimerization, luminescence, biochemical | inhibition, % at 4 µM | 2,200 tested, 77% active | AID 651674;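 active means mean inhibition across replicate wells exceeding the computed hit threshold, cut at about 13% in these data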;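 further: light from luciferase halves that rejoin when HNF4 fusion proteins dimerize; 0% = DMSO only wells and the 100% control is not given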
Mdm2-MdmX confirm: confirmation of inhibitors of human Mdm2/MdmX interaction, set 2. SaOS-2 split-luciferase Mdm2/MdmX complementation, luminescence. inhibition, % at 8 µM. 740 tested, 99% active. shares compounds with HIF-2a block;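 active means mean inhibition of the luminescence signal across two replicates at or above 26 percent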
Target sequence (O15151 whole entry, looked up): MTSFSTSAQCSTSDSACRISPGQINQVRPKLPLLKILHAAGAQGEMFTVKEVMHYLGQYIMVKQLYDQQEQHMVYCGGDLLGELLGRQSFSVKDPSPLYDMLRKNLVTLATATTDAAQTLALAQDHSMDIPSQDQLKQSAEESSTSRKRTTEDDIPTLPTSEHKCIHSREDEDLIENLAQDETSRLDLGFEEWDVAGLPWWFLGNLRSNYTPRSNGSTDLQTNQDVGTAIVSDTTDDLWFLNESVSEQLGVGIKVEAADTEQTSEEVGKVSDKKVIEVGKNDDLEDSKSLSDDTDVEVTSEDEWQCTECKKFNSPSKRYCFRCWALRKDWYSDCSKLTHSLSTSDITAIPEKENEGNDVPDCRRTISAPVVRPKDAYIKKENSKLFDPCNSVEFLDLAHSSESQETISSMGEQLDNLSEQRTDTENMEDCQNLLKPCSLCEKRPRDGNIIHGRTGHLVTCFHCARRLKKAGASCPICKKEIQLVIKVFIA
Target sequence (Q00987 whole entry, looked up): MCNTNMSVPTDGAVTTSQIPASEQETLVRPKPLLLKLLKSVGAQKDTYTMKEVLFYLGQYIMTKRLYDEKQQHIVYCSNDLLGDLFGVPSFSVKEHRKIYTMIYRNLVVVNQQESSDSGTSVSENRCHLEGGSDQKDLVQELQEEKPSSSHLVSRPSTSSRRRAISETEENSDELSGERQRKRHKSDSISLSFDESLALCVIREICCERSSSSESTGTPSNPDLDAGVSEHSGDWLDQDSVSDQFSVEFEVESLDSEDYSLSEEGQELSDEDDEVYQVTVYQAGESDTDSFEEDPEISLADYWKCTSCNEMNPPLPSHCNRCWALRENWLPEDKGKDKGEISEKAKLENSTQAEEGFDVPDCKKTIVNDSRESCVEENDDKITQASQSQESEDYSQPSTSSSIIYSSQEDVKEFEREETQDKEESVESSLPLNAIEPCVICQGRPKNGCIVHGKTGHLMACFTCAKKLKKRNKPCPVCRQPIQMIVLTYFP
HIF-2a conf: confirmation of HIF-2a inhibitors. shares compounds with HIF-2a block. 786-0 RCC cells, HIF-2a luciferase reporter luminescence, overnight. inhibition, % at 18.8 µM. 1,800 tested, 56% active;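 active means mean inhibition across four replicates of at least 40 percent at the single tested concentration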
HIF-1a counter: counter-screen for HIF-2a inhibitors: HIF-1a inhibition in MiaPaCa-2 cells. shares compounds with HIF-2a block. MiaPaCa-2 HIF-1a luciferase reporter, desferoxamine, overnight. inhibition, % at 18.8 µM. 1,800 tested, 72% active. AID 651589;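 active means mean inhibition of the reporter signal across four replicates at the single tested dose of 50% or more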
* marks the source's active call; other numbers are inactive results; · = not tested or not shown. In the library only some 3.1% were active in any assay of this set; here they are far more common.

SMILES	Peg3 promoter	ABHD5-PLIN5 inh	TRPM1 prom inh	HIF-2a block	CF NFkB inh	KKLEB cytotox	CF NFkB inh conf	Mdm2-MdmX confirm	others
O=C(c1ccccc1)C(CCC(CN1CCOCC1)C(=O)c1ccccc1)CN1CCOCC1 (stereo not given)	105*	58*	75*	76*	84*	-41	-31	92*	ABHD5 PLIN5 conf=46*;HNF4 split-luc=102*
CC(=O)N1CCN(c2ccc(NC(=O)c3ccc([N+](=O)[O-])o3)cc2Cl)CC1	101*	-4	95*	88*	62*	-27	8	·	HIF-2a conf=52*;HIF-1a counter=83*
CC(C)c1ccc(S(=O)(=O)N2CCN(C(=O)Cc3ccsc3)CC2)cc1	12	-6	-4	20	3	17	·	·
O=C(Nc1ccccc1N1CCOCC1)c1ccccc1[N+](=O)[O-]	1	8	6	5	0	0	·	·
CC(=O)Nc1ccc(/C=C(\C#N)C(=O)NC2CCCCC2C)cc1 (stereo not given)	9	1	-8	20	-4	-20	·	·
Cn1nnnc1Sc1ncnc2scc(-c3cccc(F)c3)c12	102*	-1	78*	75*	66*	-17	29	103*	HIF-2a conf=54*;HIF-1a counter=104*
O=C(/C=C/c1ccc(Br)cc1)c1ccc(NC2=NCCCS2)cc1	108*	89*	55	67*	56*	-11	-13	·	ABHD5 PLIN5 conf=95*;HNF4 split-luc=84*;HIF-2a conf=-27;HIF-1a counter=107*
CN1CCN(NC(=O)CN2C(=O)/C(=C/c3ccccc3Cl)SC2=S)CC1	1	-18	2	-9	6	-5	·	·
O=S(=O)(CC(CN1CCCC1)N1CCCC1)c1ccc2ccccc2c1 (stereo not given)	80*	6	76*	22	62*	-31	86*	103*
COc1ccc(S(=O)(=O)N2CCCCC2)cc1NC(=O)c1ccc([N+](=O)[O-])o1	42	0	85*	53*	75*	-1	-9	·	HIF-2a conf=9;HIF-1a counter=76*
COC(=O)C[C@H]1CC[C@H](NC(=O)Nc2ccccc2OC)[C@@H](CO)O1	·	-12	·	5	·	·	·	·
Cn1c(Sc2ccc(Br)cc2)c(C=O)c2ccccc21	37	-2	11	30	67*	-12	98*	87*
COc1cc(NC(=O)c2nccnc2N)cc(C(=O)Nc2cccc(C(F)(F)F)c2)c1	7	0	22	12	-25	-1	·	·
Cc1ccc2c(c1)N(C(=O)CCC(=O)NCc1cccc(Br)c1)CC(C)O2 (stereo not given)	31	3	·	-3	11	0	·	·
Nc1ncnc2c1c(-c1ccc(Oc3ccccc3)cc1)cn2C1CCCC1	71*	-6	6	67*	53*	-10	81*	·	HIF-2a conf=55*;HIF-1a counter=65*
O=C(CCn1c(=O)oc2cc(Cl)ccc21)Nc1ccc(O)cc1	6	-1	-13	3	-6	4	·	·
O=C(Nc1ccncc1)c1c(Cl)cccc1Cl	6	5	17	41*	64*	-14	71*	·	HIF-2a conf=7;HIF-1a counter=14
Cc1c(NS(=O)(=O)c2cccc(C(=O)NCc3ccc(Cl)cc3)c2)c(=O)n(-c2ccccc2)n1C	7	2	12	9	-6	1	·	·
